This is one part of a sample in which hits are shown more often than they occur.
Tgondii IFNg: T. gondii growth inhibition under IFN-gamma. Toxoplasma gondii growth in IFN-gamma-treated host cells; active compounds read low. activity change, negative = inhibition, % (test concentration not listed). actives 3.8% (n = 69,000); in the data active means activity change below about -70%, passing the limit was not always enough;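 further: host cells are HeLa cells infected with Toxoplasma gondii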
* hit, by the source's call; i = inactive; ! = not confirmed by another sample.

SMILES	Tgondii IFNg
CCc1nnc(CN2CCC3(CCCO3)CCC2=O)o1 (stereo not given)	-1
Cc1ccc(S(=O)(=O)Nc2ccc3c(c2)C(=O)N([C@H](C)CO)C[C@@H](C)[C@@H](CN(C)S(=O)(=O)c2cccs2)OCCCC[C@H](C)O3)cc1	-117*
COc1ccc(-c2nc(C)c(CCNC(=O)c3ccc(C)cc3)s2)cc1OC	i
Cc1nsc(NC(=O)N(C)CC2COc3ccccc3O2)n1 (stereo not given)	103
COc1ccc(S(=O)(=O)Nc2ccc3c(c2)C(=O)N([C@H](C)CO)C[C@H](C)[C@@H](CN(C)Cc2ccc(C(F)(F)F)cc2)OCCCC[C@H](C)O3)cc1	6
CC1CCN(c2ncnc3c2cnn3CC(=O)Nc2ccc(OC(F)(F)F)cc2)CC1	-33
CCC(=O)N1CCC2(CC1)Nc1ccc(Cl)cc1-n1cccc12	51
O=C(C[C@H]1NCCC[C@@H]1O)Cn1cnc2cc(Br)c(Cl)cc2c1=O	-80*
Cc1onc(-c2c(Cl)cccc2Cl)c1-c1nnc(NC(=O)c2ccco2)s1	-61
Cc1ccc(C)c(NS(=O)(=O)c2cc3c4c(c2)CCN4C(=O)CC3)c1	2
O=C(NCc1cc(F)cc(F)c1)c1c(O)c2cccnc2n(-c2ccccc2)c1=O	-91*
Cc1ccc(C(=O)Nc2ccc(NC(=O)C(C)n3ccnc3C)cc2)o1 (stereo not given)	17
COCCNC(=O)c1ccc(-c2nc(CN3CCN(c4ccccc4)CC3)c(C)o2)cc1	-4
CCOC(=O)c1cc(-c2nc(-c3ccccc3)cs2)c(C)nc1C(F)(F)F	-36
CCCCS(=O)(=O)N1CCC2(CC1)COCCN(Cc1ccncc1)C2	-5
O=C1NCC2(CCCN(C(=O)CCCOCc3ccccc3)C2)O1 (stereo not given)	-51
COc1cccc(-c2nc3c(s2)CN(S(=O)(=O)c2cc(C)ccc2C)CC3)c1	-102*
CN1C(=O)CCc2cc(NC(=O)Cc3cccs3)ccc21	-46
Cc1ccc(NC(=O)CC(=O)NCc2ccc(CN3CCCC3)cc2)cc1	-21
O=C1CC(c2ccccc2)=NN1c1nc(-c2ccccc2)cc(-c2ccccc2)n1	40
Nc1nnc(Sc2nc3c(Cl)cc(Cl)cc3s2)s1	-85*
Cc1cnn(Cc2nc(-c3ccc(NC(=O)c4cccc(C#N)c4)cc3)oc2C)c1	-50
Cc1cnc(-n2cnnc2)c(-c2ccc3c(c2)OCCO3)c1	3
Cc1nccc(-c2ccc(-c3noc(CN4CCN(C(C)c5ccccc5)CC4)n3)cc2)n1 (stereo not given)	-1
C[C@@H]1CN(Cc2ccccc2F)CCN1Cc1ccc(-c2nc3ccccc3s2)o1	147
SMILES	Tgondii IFNg
COc1ccc(CC(=O)Nc2ccc(-c3nc(Cn4cc(C)cn4)c(C)o3)cc2)cc1	-51
CS(=O)(=O)CC(=O)NCC1OCCc2cn(CC3CC3)nc21 (stereo not given)	-2
Cc1cccc(NC(=O)CN2C(=O)CCc3cc(S(=O)(=O)N4CCC(C)CC4)ccc32)c1C	36
c1ccc2c(c1)OCC(c1csc3ncnc(N4CCCCC4)c13)O2 (stereo not given)	-90*
Cc1nc2c(Cl)cc(Cl)cc2c2nc(N)nn12	-92*
CC1(C)CC(NC(=O)c2ccc(N3CCOCC3)cc2)c2ccccc2O1 (stereo not given)	7
CC(C)=CCN(C)Cc1cc(-c2ccncc2)no1	4
COc1ccc(S(=O)(=O)N(Cc2nc(-c3cccc(Cl)c3)oc2C)c2ccccc2OC)cc1	13
COc1cccc2c1c(NS(=O)(=O)c1cccc3nonc13)nn2C	25
COc1ccc(-c2nc3c(s2)CN(S(=O)(=O)c2ccc(OC)c(OC)c2)CC3)cc1	-16
CCS(=O)(=O)N1CCCC2(CCCN2CCCc2ccccc2)C1 (stereo not given)	-10
CCCc1cnc(C)nc1-c1cccc(CN2CCOCC2)c1	0
Cc1cccc(C)c1OC1CN(C(=O)C2CCOCC2)C1	2
Cc1nc(CN2CCN(C(=O)CC(=O)Nc3ccc(F)c(Cl)c3)CC2)cs1	-8
CCNc1ccnc(N2CCN(Cc3ccc4c(c3)OCO4)CC2)n1	-13
O=C(c1ccc2nc(NC(=O)C34CC5CC(CC(C5)C3)C4)sc2c1)N1CCCCC1	-85*
Cc1oc(-c2ccccc2Cl)cc1C(=O)NCCCc1ccncc1	-60
O=C(CCC1Nc2c3ccccc3nc(=S)n2C1=O)NCc1cccnc1 (stereo not given)	18
Cc1ccc(C)c(CN2CCC(CNS(=O)(=O)c3ccc4[nH]c(=O)ccc4c3)CC2)c1	-50
COc1ccc(CN(C)C[C@H]2OCCCC[C@H](C)Oc3ccc(NC(=O)C4CCCCC4)cc3C(=O)N([C@@H](C)CO)C[C@@H]2C)cc1	271
Fc1ccc(C(F)(F)F)cc1CN1CCCC1c1ccccn1 (stereo not given)	15
COc1ccc(-c2nc(NCCCN3CCOCC3)c3ccccc3n2)cc1	-29
COc1cccc(NC(=O)N2CCCC3(C2)Nc2cccnc2NC3=NC2CCCC2)c1 (stereo not given)	-7
Cc1ccc2c(c1)cc(C(=O)NCc1nc(Cc3ccccc3)no1)n2C	-53
CCc1c(-c2nc(CCN(C)C(=O)c3cccn3C)no2)[nH]c2ccc(C)cc12	-91*
SMILES	Tgondii IFNg
CC(C)OC(=O)c1ccc(NC(=O)c2cncc(Br)c2)cc1	40
C[C@@H]1CN([C@H](C)CO)C(=O)c2cccc(NS(C)(=O)=O)c2O[C@@H]1CN(C)Cc1ccc(-c2ccccc2)cc1	-55
CNCCC=C1c2ccccc2CCc2ccccc21	-88*!
CN1CCCC(CN2c3ccccc3Sc3ccccc32)C1 (stereo not given)	16
Oc1[nH]c2ccccc2c1N=Nc1nc(Nc2ccccc2)nc(N2CCOCC2)n1	-99*
O=C(Nc1cc(Cl)c(-n2cccc2)cc1Cl)c1ccc(Cl)cc1	45
c1ccc2c(c1)CCCc1cc(NCCN3CCOCC3)nnc1-2	17
COc1ccc(C=O)c(OC)c1	10
Cc1ccccc1-c1ccc2c(c1)O[C@H](CN(C)C(=O)Nc1ccc(C(F)(F)F)cc1)[C@H](C)CN([C@H](C)CO)S2(=O)=O	-23
COc1ccc(-c2noc(COc3cccc4[nH]ccc34)n2)c(OC)c1OC	44
c1ccc(CNc2nc(N3CCOCC3)nc(N3CCOCC3)n2)cc1	-83*
Cc1cc(NC(=O)NC(=O)c2c(F)cccc2Cl)no1	58
O=C1NCC(c2ccc(Cl)cc2)Cc2[nH]c(Cc3cccnc3)nc21 (stereo not given)	-44
Cc1ccc(-c2nc(Cn3nnc(C(=O)NCc4ccc(F)cc4)c3C)c(C)o2)cc1	110
CN1CCC(N(CCc2ccccc2)C(=O)c2cnc(N3CCCCC3)nc2)CC1	-90*
O=C(Nc1cc(F)cc(F)c1)N1CCCC2(C1)Nc1cccnc1NC2=NC1CCCC1 (stereo not given)	-86*
COc1ccc(O)c(C2=Nc3ccccc3N=C(c3ccccc3)C2)c1	167
CCCCS(=O)(=O)N1CCC2(CC1)C(=O)N(C)CCN2Cc1ccccc1	-7
O=C(CCN1CCN2CCCCC2C1)N1c2ccccc2Sc2ccc(Cl)cc21 (stereo not given)	-12
O=C(Cn1c(=O)cc(C(=O)N2CCOCC2)c2ccccc21)Nc1ccc(Br)cc1F	0
O=C(CCc1ccccc1)N1CCC2(CC1)Nc1cc(F)ccc1-n1cccc12	45
CCOc1ccc(-c2nc3c(s2)CN(C(=O)Nc2ccc(C)cc2)CC3)cc1	-66
CC1CCN(S(=O)(=O)c2ccc3c(c2)CCC(=O)N3CC(=O)Nc2ccc3c(c2)OCO3)CC1	-18
Cc1nc(-c2cc(C(=O)NCCN(C)C)c3ccccn23)cn1-c1nccs1	21
Cc1nc(C)c(OCc2nc(CCc3ccccc3)no2)c(C)n1	-25
CCN1c2cc(C)ccc2-n2cccc2C12CCN(C(=O)Nc1ccc(C)c(Cl)c1)CC2	5
CCc1cnc(C)nc1N1CCCC(N2CCN(c3ccccc3C)CC2)C1 (stereo not given)	-24
CN(Cc1cnc(-c2ccccn2)nc1)Cc1cccc2ncccc12	0
